Measurements taken from ChEMBL document CHEMBL1961873, “Compounds: GSK PKIS; Assays: Nanosyn kinase panel” (2012).
Where “and” joins values, the source holds several entries; their conditions need not be identical. Equal values may be shown once.

Assays:
[1] = target: T1, Inhibitor of nuclear factor kappa-B kinase subunit epsilon (Homo sapiens) (UniProt Q14164); conditions: at 1 µM;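 also: reported values are averaged percent inhibition figures against human IKKε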
T1 sequence (whole entry): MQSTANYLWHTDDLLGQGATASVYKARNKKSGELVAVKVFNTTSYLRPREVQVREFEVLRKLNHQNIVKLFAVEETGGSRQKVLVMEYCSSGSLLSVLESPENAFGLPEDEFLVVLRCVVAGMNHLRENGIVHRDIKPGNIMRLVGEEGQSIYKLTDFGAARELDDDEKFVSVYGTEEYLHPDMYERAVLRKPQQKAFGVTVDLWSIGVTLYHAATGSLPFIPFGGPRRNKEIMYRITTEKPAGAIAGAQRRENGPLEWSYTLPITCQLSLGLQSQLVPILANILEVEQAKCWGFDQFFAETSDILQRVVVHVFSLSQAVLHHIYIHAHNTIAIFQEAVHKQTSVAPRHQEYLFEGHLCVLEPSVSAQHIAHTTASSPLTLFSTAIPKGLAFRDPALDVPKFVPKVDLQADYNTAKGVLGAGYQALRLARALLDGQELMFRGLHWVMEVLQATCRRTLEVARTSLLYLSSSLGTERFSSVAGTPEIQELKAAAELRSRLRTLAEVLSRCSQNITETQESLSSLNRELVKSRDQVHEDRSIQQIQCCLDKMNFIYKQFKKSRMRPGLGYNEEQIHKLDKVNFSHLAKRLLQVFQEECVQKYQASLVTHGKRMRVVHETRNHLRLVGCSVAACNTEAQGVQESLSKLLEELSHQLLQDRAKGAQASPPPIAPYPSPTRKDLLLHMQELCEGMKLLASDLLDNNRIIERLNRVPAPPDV

[2] = target: T2, Serine/threonine-protein kinase Nek1 (Homo sapiens) (UniProt Q96PY6); conditions: at 0.1 µM
T2 sequence (whole entry): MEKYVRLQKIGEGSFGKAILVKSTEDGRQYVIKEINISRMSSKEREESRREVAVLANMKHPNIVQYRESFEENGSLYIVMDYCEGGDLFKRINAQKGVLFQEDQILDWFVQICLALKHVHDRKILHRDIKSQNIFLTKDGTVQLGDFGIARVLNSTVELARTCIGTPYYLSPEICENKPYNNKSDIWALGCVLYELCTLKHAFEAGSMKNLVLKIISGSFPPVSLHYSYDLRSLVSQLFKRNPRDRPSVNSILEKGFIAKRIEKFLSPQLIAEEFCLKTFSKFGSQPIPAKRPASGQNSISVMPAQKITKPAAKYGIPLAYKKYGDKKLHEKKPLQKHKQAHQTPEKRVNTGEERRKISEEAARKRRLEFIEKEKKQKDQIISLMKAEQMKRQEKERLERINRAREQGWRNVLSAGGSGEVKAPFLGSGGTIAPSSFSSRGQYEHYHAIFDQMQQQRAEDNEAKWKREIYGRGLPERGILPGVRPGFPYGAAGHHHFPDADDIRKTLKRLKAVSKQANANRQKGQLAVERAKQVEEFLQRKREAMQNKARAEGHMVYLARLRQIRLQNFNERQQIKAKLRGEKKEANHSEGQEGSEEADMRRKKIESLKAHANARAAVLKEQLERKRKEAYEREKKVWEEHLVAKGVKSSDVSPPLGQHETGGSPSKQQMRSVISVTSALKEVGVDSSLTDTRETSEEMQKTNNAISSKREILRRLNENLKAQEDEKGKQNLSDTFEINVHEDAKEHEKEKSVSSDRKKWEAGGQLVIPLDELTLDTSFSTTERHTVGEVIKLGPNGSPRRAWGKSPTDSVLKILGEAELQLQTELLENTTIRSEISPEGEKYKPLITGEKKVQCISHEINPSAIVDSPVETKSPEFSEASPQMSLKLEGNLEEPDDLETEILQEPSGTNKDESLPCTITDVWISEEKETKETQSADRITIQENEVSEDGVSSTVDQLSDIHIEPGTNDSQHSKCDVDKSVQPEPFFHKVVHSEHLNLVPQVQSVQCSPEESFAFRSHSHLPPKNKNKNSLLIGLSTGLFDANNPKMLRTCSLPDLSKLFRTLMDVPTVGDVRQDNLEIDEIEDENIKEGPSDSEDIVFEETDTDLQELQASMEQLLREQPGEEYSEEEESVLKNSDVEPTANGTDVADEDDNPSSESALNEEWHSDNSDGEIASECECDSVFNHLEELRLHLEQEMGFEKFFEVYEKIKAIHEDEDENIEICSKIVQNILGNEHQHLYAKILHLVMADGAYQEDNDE

[3] = target: T2, Serine/threonine-protein kinase Nek1 (Homo sapiens); conditions: at 1 µM
[4] = target: T3, Serine/threonine-protein kinase Nek2 (Homo sapiens) (UniProt P51955); conditions: at 0.1 µM
T3 sequence (whole entry): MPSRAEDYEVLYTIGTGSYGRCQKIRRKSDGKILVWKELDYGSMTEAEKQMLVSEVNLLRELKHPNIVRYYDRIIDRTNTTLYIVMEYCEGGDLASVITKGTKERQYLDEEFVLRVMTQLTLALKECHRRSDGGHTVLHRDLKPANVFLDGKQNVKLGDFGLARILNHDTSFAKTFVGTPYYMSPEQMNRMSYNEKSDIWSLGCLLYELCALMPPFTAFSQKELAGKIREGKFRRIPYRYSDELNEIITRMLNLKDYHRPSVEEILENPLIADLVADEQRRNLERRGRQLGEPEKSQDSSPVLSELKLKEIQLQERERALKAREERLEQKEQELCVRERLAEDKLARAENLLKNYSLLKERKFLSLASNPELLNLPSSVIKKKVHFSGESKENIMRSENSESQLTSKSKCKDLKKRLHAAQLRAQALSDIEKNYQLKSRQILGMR

[5] = target: T3, Serine/threonine-protein kinase Nek2 (Homo sapiens); conditions: at 1 µM
[6] = target: Serine/threonine-protein kinase Nek6 (Homo sapiens) (UniProt Q9HC98); conditions: at 0.1 µM
Chain of Serine/threonine-protein kinase Nek6 (Homo sapiens) (Q9HC98 whole entry): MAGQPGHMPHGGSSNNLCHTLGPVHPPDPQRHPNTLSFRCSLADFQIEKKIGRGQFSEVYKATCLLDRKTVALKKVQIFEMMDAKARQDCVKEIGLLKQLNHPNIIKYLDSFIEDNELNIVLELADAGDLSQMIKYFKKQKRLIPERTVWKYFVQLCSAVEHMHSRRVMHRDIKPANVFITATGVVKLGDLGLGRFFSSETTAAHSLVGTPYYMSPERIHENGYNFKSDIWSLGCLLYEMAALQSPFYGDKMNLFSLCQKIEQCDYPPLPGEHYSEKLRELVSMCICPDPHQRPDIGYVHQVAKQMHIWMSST

[7] = target: Serine/threonine-protein kinase Nek6 (Homo sapiens) (UniProt Q9HC98); conditions: at 1 µM
[8] = target: Serine/threonine-protein kinase Nek7 (Homo sapiens) (UniProt Q8TDX7); conditions: at 0.1 µM
Chain of Serine/threonine-protein kinase Nek7 (Homo sapiens) (Q8TDX7 whole entry, looked up): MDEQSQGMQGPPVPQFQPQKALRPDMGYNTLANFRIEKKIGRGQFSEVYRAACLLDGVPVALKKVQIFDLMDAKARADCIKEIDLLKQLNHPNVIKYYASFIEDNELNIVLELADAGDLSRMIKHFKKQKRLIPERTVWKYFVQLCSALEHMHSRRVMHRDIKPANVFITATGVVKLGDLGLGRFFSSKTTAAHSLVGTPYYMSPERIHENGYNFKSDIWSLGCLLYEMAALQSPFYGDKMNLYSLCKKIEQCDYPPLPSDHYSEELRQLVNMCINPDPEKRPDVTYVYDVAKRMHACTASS

[9] = target: Serine/threonine-protein kinase Nek7 (Homo sapiens) (UniProt Q8TDX7); conditions: at 1 µM
[10] = target: T4, Serine/threonine-protein kinase Nek9 (Homo sapiens) (UniProt Q8TD19); conditions: at 0.1 µM
T4 sequence (whole entry): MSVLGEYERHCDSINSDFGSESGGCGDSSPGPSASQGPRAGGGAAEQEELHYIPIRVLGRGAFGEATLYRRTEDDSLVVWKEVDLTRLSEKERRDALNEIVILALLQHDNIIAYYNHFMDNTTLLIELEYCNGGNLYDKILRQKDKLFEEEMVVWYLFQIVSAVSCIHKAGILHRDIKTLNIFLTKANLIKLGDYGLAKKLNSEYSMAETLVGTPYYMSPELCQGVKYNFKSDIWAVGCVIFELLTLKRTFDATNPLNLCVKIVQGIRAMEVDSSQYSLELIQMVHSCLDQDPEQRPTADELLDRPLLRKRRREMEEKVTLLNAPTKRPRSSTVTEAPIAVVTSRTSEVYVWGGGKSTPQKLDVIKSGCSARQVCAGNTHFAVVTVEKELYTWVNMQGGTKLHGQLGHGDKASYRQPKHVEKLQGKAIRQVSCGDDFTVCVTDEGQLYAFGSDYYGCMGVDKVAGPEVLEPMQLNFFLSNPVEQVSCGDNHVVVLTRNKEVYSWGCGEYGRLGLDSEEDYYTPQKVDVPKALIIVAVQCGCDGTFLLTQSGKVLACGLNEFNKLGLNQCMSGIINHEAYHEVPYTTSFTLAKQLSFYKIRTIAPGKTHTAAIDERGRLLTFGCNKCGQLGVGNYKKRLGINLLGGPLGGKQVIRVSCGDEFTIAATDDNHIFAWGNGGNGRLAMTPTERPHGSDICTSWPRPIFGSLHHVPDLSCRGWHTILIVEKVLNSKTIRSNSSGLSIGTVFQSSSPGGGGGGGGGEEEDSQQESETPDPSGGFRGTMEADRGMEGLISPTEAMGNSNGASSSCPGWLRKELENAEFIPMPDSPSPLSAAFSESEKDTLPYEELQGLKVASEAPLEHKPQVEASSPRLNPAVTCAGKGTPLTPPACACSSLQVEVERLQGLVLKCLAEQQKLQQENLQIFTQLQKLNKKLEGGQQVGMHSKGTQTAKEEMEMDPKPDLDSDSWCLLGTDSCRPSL

[11] = target: T4, Serine/threonine-protein kinase Nek9 (Homo sapiens); conditions: at 1 µM
[12] = target: Serine/threonine-protein kinase PLK1 (Homo sapiens) (UniProt P53350); conditions: at 0.1 µM
Chain of Serine/threonine-protein kinase PLK1 (Homo sapiens) (P53350 whole entry): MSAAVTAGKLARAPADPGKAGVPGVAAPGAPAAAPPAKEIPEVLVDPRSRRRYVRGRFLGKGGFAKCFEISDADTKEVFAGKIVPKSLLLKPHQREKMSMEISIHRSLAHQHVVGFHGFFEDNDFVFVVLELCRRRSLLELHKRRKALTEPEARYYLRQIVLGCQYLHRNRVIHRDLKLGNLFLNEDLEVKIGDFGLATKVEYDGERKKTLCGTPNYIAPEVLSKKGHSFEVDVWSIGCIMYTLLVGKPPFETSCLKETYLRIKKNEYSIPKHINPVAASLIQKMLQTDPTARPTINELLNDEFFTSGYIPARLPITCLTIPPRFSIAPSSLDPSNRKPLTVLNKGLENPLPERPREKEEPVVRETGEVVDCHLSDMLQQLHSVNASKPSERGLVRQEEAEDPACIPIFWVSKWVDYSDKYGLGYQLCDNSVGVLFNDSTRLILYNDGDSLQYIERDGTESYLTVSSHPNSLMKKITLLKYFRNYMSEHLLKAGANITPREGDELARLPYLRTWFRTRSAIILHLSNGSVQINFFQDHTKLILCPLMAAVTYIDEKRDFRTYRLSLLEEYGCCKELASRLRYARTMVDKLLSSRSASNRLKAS

[13] = target: Serine/threonine-protein kinase PLK1 (Homo sapiens) (UniProt P53350); conditions: at 1 µM
[14] = target: T5, Dual specificity protein kinase TTK (Homo sapiens) (UniProt P33981); conditions: at 0.1 µM
T5 sequence (whole entry): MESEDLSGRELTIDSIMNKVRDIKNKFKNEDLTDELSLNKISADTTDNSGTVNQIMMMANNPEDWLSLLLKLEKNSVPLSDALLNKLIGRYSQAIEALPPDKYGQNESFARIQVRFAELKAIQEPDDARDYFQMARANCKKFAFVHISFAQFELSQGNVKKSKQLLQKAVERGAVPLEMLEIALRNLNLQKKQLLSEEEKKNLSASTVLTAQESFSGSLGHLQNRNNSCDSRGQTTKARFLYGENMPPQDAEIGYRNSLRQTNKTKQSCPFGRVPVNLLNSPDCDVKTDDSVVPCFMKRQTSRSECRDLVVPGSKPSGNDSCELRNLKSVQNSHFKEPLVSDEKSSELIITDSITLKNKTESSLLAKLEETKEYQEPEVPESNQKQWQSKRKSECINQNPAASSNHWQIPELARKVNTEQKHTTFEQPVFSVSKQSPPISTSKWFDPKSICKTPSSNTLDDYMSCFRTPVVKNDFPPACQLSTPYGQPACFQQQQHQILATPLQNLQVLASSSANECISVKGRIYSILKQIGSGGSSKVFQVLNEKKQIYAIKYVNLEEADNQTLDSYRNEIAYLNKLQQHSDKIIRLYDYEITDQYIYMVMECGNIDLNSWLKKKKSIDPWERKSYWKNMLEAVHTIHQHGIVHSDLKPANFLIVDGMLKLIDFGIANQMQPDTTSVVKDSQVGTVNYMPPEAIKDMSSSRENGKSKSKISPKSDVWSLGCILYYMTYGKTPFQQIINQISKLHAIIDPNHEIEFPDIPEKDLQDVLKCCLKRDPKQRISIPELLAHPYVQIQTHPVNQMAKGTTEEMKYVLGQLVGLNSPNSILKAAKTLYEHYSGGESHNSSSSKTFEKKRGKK

[15] = system: T6, Receptor-type tyrosine-protein kinase FLT3 (Homo sapiens), P36888 [D835Y]; conditions: at 1 µM
T6 sequence (whole entry): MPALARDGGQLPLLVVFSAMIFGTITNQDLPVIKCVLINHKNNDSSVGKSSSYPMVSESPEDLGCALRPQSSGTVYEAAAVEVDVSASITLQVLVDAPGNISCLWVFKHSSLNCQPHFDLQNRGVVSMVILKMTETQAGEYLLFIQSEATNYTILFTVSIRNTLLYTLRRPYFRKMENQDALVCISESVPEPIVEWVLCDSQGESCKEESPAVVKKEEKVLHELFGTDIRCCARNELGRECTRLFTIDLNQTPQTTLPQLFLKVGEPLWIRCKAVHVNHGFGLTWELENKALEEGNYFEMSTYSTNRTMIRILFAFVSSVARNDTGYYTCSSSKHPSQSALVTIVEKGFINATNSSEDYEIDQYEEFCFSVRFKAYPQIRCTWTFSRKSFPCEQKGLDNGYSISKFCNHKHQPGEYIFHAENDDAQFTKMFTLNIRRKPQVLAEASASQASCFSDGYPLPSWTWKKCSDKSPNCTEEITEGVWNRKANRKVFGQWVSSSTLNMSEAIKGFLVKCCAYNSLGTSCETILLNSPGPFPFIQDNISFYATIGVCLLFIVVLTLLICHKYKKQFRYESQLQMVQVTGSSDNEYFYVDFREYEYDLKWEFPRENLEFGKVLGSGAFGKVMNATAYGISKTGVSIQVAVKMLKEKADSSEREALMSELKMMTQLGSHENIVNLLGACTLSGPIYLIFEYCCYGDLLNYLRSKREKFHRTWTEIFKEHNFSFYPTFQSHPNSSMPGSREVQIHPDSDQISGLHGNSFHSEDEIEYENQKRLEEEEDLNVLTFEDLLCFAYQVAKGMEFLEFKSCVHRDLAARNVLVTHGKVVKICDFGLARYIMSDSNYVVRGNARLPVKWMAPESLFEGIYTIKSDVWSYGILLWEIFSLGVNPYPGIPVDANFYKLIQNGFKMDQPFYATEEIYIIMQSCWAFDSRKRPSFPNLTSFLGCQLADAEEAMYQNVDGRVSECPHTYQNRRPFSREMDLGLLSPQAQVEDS

[16] = target: Vascular endothelial growth factor receptor 3 (Homo sapiens) (UniProt P35916); conditions: at 0.1 µM
Chain of Vascular endothelial growth factor receptor 3 (Homo sapiens) (P35916 whole entry): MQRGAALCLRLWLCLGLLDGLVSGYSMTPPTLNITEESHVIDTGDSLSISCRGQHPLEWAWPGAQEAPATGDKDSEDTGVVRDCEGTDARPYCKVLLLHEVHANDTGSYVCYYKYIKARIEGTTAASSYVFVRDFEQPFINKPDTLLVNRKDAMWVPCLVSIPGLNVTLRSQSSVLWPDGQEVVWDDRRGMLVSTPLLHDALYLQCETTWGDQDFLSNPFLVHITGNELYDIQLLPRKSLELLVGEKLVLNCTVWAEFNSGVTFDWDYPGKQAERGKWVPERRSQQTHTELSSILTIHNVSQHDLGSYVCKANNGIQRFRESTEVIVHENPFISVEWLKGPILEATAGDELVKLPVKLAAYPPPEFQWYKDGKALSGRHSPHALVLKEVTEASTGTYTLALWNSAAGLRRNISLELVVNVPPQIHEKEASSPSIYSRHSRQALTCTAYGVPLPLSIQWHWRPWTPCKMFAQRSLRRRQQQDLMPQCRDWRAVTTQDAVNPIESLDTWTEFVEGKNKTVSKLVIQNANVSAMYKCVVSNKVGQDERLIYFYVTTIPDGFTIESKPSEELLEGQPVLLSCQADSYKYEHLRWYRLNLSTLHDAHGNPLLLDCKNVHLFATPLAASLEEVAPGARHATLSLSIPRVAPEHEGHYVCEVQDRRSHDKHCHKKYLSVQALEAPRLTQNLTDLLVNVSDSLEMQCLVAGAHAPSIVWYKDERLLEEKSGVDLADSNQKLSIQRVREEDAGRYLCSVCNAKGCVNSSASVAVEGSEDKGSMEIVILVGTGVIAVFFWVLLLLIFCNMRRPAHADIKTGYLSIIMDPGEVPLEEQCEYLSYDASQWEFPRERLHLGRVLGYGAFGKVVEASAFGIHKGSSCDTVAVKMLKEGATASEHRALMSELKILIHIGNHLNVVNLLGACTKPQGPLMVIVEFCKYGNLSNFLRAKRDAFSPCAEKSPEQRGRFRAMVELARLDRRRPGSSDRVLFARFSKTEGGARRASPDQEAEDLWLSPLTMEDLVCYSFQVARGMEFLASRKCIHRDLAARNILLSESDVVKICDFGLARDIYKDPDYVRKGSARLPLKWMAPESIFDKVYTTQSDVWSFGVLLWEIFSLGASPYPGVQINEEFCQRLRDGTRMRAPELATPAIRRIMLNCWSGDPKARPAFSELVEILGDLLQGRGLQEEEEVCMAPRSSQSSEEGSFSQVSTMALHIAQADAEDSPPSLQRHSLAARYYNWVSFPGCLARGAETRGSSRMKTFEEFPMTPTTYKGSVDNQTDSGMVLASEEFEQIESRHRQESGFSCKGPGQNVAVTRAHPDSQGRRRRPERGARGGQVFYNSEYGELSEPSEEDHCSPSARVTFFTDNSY

[17] = target: Vascular endothelial growth factor receptor 3 (Homo sapiens) (UniProt P35916); conditions: at 1 µM
[18] = target: Macrophage colony-stimulating factor 1 receptor (Homo sapiens) (UniProt P07333); conditions: at 0.1 µM
Chain of Macrophage colony-stimulating factor 1 receptor (Homo sapiens) (P07333 whole entry): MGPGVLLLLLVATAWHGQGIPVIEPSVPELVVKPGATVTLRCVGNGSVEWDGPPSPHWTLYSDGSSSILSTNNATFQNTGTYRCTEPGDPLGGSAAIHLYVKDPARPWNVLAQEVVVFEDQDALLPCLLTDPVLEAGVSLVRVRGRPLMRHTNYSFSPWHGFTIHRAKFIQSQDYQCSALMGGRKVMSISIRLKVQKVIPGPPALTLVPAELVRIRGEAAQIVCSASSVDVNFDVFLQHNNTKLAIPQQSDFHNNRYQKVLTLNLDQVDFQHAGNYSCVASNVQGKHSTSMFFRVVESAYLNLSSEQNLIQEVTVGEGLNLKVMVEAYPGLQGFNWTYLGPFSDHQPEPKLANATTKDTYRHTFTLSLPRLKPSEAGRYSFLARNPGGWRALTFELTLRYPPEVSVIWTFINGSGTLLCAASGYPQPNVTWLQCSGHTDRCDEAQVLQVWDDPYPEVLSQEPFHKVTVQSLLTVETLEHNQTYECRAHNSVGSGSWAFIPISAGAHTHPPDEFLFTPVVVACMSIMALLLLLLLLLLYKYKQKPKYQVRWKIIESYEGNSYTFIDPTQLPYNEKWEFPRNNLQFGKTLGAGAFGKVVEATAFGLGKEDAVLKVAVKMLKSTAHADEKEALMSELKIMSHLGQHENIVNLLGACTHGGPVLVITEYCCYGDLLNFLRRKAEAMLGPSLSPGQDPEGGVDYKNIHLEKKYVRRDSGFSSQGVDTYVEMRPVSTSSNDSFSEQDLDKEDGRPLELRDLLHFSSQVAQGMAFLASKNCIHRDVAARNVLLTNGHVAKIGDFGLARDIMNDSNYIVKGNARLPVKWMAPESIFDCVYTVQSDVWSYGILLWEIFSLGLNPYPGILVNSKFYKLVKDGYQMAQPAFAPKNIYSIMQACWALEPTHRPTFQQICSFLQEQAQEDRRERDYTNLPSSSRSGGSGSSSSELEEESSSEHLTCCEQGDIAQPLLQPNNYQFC

[19] = target: Macrophage colony-stimulating factor 1 receptor (Homo sapiens) (UniProt P07333); conditions: at 1 µM
[20] = target: Tyrosine-protein kinase Fyn (Homo sapiens) (UniProt P06241); conditions: at 0.1 µM
Chain of Tyrosine-protein kinase Fyn (Homo sapiens) (P06241 2-537 limits assumed): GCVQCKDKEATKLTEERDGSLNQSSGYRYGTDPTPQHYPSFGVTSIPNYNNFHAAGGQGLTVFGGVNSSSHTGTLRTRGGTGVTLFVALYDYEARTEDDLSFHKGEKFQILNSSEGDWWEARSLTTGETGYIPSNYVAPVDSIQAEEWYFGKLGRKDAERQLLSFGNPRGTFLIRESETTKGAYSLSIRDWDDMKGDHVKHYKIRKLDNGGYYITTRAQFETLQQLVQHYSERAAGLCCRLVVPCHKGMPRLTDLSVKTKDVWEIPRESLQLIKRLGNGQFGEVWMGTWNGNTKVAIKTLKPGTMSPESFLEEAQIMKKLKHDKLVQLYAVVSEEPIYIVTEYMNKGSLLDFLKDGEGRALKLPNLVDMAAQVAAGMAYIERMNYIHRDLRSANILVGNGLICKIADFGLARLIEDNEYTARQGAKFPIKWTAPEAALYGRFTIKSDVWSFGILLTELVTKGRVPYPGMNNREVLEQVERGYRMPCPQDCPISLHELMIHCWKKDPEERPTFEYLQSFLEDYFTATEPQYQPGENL

Compound	inhibition [1]	inhibition [2]	inhibition [3]	inhibition [4]	inhibition [5]	inhibition [6]	inhibition [7]	inhibition [8]	inhibition [9]	inhibition [10]	inhibition [11]	inhibition [12]	inhibition [13]	inhibition [14]	inhibition [15]	inhibition [16]	inhibition [17]	inhibition [18]	inhibition [19]	inhibition [20]
Nc1nccc(-c2c(-c3ccc(F)cc3)ncn2C2CCNCC2)n1	-3.35% and 1.18%	-2.75% and -0.7%	0.36% and 1.29%	-3.4% and 0.5%	-4.07% and 0.05%	-2.7% and -2.19%	-2.93% and 2.63%	-2.09% and 0.15%	-4.78% and 0.13%	0.73% and -1.84%	3.57% and -1.29%	-0.73% and -0.83%	0.68% and 2.5%	-4.46% and 0.75%	4.31% and -2.1%	0.55% and 1.51%	-0.68% and 1.04%	-0.4% and 1.93%	0.46% and 3.61%	-0.69% and 0.67%
COc1cc2c(cc1Nc1nc(Nc3cccc(F)c3C(N)=O)c3cc[nH]c3n1)N(C(=O)CN1CCN(C(C)C)CC1)CC2	2.31%	2.53%	6.64%	2.3%	2.17%	1.18%	1.05%	3.3%	6.3%	0.4%	6.33%	4.96%	25.8%	11.4%	2%	-0.29%	4.32%	-0.95%	5.37%	1.51%
FC(F)(F)CNc1nccc(-c2cnn3ncccc23)n1	0.44%	2.31%	0.95%	3.06%	2.24%	0.83%	0.6%	-1.64%	1.79%	4.65%	0.64%	0.06%	0.65%	3.92%	6%	2.05%	2.12%	-4.71%	3.68%	0.85%
